Source: PubChem BioAssay (Tox21)
Several values for one entry are separate records, joined by “and”; a condition that tells them apart may be missing. Equal entries are not always repeated. Inconclusive results are not listed. A call without a number means that no potency is given here. Where a structure was tested more than once in an assay, its records may differ in their call. Activity calls are given as the source filed them. Unless noted, the call rests on the fitted dose curve; in most records, active means well fitted curve in the direction sought with a large enough effect in the repeat runs; inconclusive means weak or mixed curves; inactive means no such curve, though single readings can be large; an effect the other way counts as inactive or inconclusive.

Experiments:
[1] = A CellTox Green Cytotoxicity Assay to monitor cytotoxicity in HEK293 cells - 32 hour (AID 1224881); further: nearly all actives have a fitted effect of over 40% in size
Summary of the method: (§1)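 Tox21 screen in HEK293: membrane-impermeant cyanine dye fluoresces on binding dead-cell DNA; compound pinned 5 h post-seeding, plates held at 37 C, signal read repeatedly through 40 h.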

[2] = A CellTox Green Cytotoxicity Assay to monitor cytotoxicity in HepG2 cells - 0 hour (AID 1224882); further: nearly all actives have a fitted effect of over 35% in size
Summary of the method: (§2)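 Measurements at 0, 8, 16, 24, 32 and 40 h of treatment captured CellTox Green fluorescence in HepG2 cells that had been co-plated with reagent and preincubated 5 h at 37 C/5% CO2.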

[3] = A CellTox Green Cytotoxicity Assay to monitor cytotoxicity in HepG2 cells - 32 hour (AID 1224883); further: nearly all actives have a fitted effect of over 50% in size; further: potency means the concentration at half of the fitted maximal effect
Summary of the method: as §2

[4] = A CellTox Green Cytotoxicity Assay to monitor cytotoxicity in HEK293 cells - 8 hour (AID 1224884); further: nearly all actives have a fitted effect of over 35% in size
Summary of the method: as §1

[5] = qHTS RealTime-Glo MT Cell Viability Assay in HepG2 cells - 16 hour (AID 1224885); further: nearly all actives have a fitted effect of over 50% in size
Summary of the method: (§3)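 HepG2 cells (600/well) were dispensed with RealTime-Glo reagents, incubated 5 h at 37 °C, then treated with compounds in DMSO for up to 40 h. Nonlytic NanoLuc luminescence reflecting viable cells was read at each stated time point.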

[6] = qHTS RealTime-Glo MT Cell Viability Assay in HEK293 cells - 24 hour (AID 1224886); further: top concentration of the series differs between compounds; nearly all actives have a fitted effect of over 50% in size
Summary of the method: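 HEK293 cells seeded with NanoLuc/prosubstrate reagent, rested 5 h at 37 C, then dosed and kept at 37 C up to 40 h. Nonlytic real-time luminescence from viable cells read at 0, 8, 16, 24, 32 and 40 h.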

[7] = qHTS RealTime-Glo MT Cell Viability Assay in HEK293 cells - 8 hour (AID 1224887); further: top concentration of the series differs between compounds; nearly all actives have a fitted effect of over 50% in size
Summary of the method: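 HEK293 + NanoLuc + prosubstrate, 600 cells/well; 5 h, 37 C/5% CO2; compound 23 nL in DMSO by pintool; 37 C; luminescence read at 0, 8, 16, 24, 32 and 40 h time points.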

[8] = A CellTox Green Cytotoxicity Assay to monitor cytotoxicity in HEK293 cells - 16 hour (AID 1224888); further: nearly all actives have a fitted effect of over 35% in size
Summary of the method: as §1

[9] = qHTS RealTime-Glo MT Cell Viability Assay in HepG2 cells - 0 hour (AID 1224889); further: nearly all actives have a fitted effect of over 50% in size
Summary of the method: as §3

[10] = A CellTox Green Cytotoxicity Assay to monitor cytotoxicity in HepG2 cells - 8 hour (AID 1224890); further: nearly all actives have a fitted effect of over 45% in size
Summary of the method: as §2

[11] = qHTS assay to identify small molecule antagonists of the estrogen receptor alpha (ER-alpha) signaling pathway using the BG1 cell line in the presence of 0.1 nM 17-beta-estradiol - cell viability counter screen (AID 1259241); further: nearly all actives have a fitted effect of over 40% in size
Summary of the method: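 Cytotoxicity counter-screen: live-cell protease activity measured by fluorescence (30 min reagent step) in the same wells. Cells were VM7Luc4E2 with endogenous ER-alpha and ERE-driven luciferase, treated 22 hr at 37C alongside 0.1 nM 17beta-estradiol final.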

[12] = qHTS assay to identify small molecule antagonists of the androgen receptor (AR) signaling pathway using the MDA cell line in the presence of 0.5 nM R1881 - cell viability counter screen (AID 1259242); further: nearly all actives have a fitted effect of over 45% in size
Summary of the method: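 Concentration-response screen of compounds for toxicity in MDA-kb2 reporter cells: 16 hr at 37C with 0.5 nM R1881, endpoint live-cell protease fluorescence measured in the reporter wells.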

[13] = molecular target: Estrogen receptor (Homo sapiens) (UniProt P03372); test: qHTS assay to identify small molecule antagonists of the estrogen receptor alpha (ER-alpha) signaling pathway using the BG1 cell line in the presence of 0.1 nM 17-beta-estradiol (AID 1259244); further: nearly all actives have a fitted effect of over 50% in size
Estrogen receptor (Homo sapiens), sequence (P03372 whole entry, looked up): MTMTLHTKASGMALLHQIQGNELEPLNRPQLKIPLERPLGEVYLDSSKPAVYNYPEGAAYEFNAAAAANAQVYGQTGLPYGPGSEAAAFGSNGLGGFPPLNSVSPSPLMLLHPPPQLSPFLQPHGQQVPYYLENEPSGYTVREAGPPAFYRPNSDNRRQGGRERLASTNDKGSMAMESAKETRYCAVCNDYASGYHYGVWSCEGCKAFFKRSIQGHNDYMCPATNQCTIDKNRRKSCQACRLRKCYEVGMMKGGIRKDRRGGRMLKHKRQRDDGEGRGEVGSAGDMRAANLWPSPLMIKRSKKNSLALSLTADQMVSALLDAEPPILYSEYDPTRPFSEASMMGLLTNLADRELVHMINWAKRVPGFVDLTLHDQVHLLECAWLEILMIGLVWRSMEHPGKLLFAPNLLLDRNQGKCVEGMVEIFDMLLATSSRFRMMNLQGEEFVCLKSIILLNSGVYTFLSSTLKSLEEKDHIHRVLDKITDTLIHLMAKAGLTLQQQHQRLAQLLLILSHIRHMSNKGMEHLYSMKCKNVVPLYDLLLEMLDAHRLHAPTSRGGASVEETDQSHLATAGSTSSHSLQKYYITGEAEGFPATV
Summary of the method: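 Compounds were tested against 0.1 nM (final) 17beta-estradiol in VM7Luc4E2 cells, which express full-length ER-alpha and an ERE-luciferase reporter; luminescence was recorded following 22 h exposure.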

[14] = qHTS assay to identify small molecule phospholipidosis (PLD) inducers (AID 1259344; active means well fitted curve in the direction sought with a large enough effect; an effect the other way counts as inactive or inconclusive)
Summary of the method: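 Read-out is LipidTOX Red fluorescence (ex 595/em 615) imaged in HepG2 cells after 24 h compound exposure at 37 C, with Hoechst nuclear counterstain (ex 352/em 461) allowing per-cell normalisation.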

[15] = qHTS assay to identify small molecule HDAC inhibitors (AID 1259364);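 further: wild-type HCT-116 cells with endogenous class I/II HDAC activity; top concentration of the series differs between compounds; nearly all actives have a fitted effect of over 45% in size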
Summary of the method: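 Screening used wild-type human colon HCT-116 cells incubated overnight, dosed with compounds for 2 hours, and assayed with a homogeneous luminogenic HDAC I/II reagent for 30 minutes at room temperature.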

[16] = qHTS assay to identify small molecule agonists of the sonic hedgehog signaling (Shh) pathway - cell viability counter screen (AID 1259366); further: nearly all actives have a fitted effect of over 50% in size; further: potency means the concentration at half of the fitted maximal effect
Summary of the method: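 Cytotoxicity counter screen: CellTiter-Fluor reagent added after 23 h compound exposure, then 1 h at 37C and fluorescence read. Cells were 3T3 Gli1-Luc, seeded 2,000 per well and dosed 4 h post-plating.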

[17] = qHTS assay to identify small molecule agonists of the sonic hedgehog signaling (Shh) pathway (AID 1259368; calls by dose curve;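 further: NIH/3T3-derived 3T3Gli1-Luc cells carrying a stable Gli1-driven firefly luciferase reporter; series mostly up to about 92 µM; nearly all actives have a fitted effect of over 15% in size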)
Summary of the method: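 Hedgehog pathway agonism scored by increased firefly luciferase luminescence in 3T3Gli1-Luc cells treated 24 hr at 37 C; detection used a 30 min room-temperature reagent incubation.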

[18] = qHTS assay to identify small molecule antagonists of the sonic hedgehog signaling (Shh) pathway - cell viability counter screen (AID 1259367); further: nearly all actives have a fitted effect of over 55% in size
Summary of the method: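 Fluorescence read-out (CellTiter-Fluor, 1 hr at 37C) taken after 23 hr compound treatment of 3T3 Gli1-Luc cells stimulated with conditioned medium. Cells were seeded at 2,000 per well and pre-incubated 4 hr.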

[19] = molecular target: Androgen receptor (Homo sapiens) (UniProt P10275); test: qHTS assay to identify small molecule antagonists of the androgen receptor (AR) signaling pathway using the MDA cell line in the presence of 0.5 nM R1881 (AID 1259243); further: nearly all actives have a fitted effect of over 50% in size
Androgen receptor (Homo sapiens), sequence (P10275 whole entry, looked up): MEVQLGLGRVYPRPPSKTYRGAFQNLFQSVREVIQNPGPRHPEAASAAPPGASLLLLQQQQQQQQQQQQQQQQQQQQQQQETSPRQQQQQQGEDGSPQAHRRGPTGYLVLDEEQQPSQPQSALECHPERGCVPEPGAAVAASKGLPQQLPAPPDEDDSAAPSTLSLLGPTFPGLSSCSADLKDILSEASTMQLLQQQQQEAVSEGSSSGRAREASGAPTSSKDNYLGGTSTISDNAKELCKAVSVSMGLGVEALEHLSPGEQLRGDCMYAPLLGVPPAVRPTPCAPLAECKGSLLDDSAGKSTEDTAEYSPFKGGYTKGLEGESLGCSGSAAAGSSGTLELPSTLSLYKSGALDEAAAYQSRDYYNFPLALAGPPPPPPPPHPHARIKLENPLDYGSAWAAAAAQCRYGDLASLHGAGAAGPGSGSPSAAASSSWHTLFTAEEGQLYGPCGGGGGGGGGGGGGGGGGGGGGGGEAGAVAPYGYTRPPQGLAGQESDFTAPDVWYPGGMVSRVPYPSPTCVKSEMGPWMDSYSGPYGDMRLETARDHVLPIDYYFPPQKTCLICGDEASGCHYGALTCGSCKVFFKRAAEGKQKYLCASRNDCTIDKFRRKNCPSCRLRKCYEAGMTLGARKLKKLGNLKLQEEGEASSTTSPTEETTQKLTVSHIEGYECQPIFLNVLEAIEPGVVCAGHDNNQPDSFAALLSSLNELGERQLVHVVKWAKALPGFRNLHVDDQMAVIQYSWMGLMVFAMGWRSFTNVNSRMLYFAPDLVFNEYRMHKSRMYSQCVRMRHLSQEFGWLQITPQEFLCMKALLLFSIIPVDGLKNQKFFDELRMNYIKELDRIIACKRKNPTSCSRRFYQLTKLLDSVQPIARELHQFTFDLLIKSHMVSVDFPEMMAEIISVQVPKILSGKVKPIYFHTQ
Summary of the method: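 With R1881 held at 0.5 nM (final), compound effects on MMTV-luciferase expression in MDA-kb2 cells were scored by luminescence after a 16 hr, 37C incubation.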

[20] = qHTS assay to identify small molecule HDAC inhibitors - cell viability counter screen (AID 1259365)
Summary of the method: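 CellTiter-Glo luminescence (30 min, room temperature) reported viability after a 2 h compound exposure at 37 C. Cells: wild-type HCT-116, 1,500 per well, seeded the night before.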

Compound	Potency [1]	Potency [2]	Potency [3]	Potency [4]	Potency [5]	Potency [6]	Potency [7]	Potency [8]	Potency [9]	Potency [10]	Potency [11]	Potency [12]	Potency [13]	outcome [14]	Potency [15]	Potency [16]	Potency [17]	Potency [18]	Potency [19]	Potency [20]
CCCCCCCC(=O)O	inactive	inactive	inactive	inactive	inactive	inactive	inactive	inactive	inactive	inactive	inactive	inactive	inactive	inactive	inactive	inactive	inactive	–	–	–
CC/C=C(\C(=O)N[C@@H]1C(=O)N2C(C(=O)OCOC(=O)C(C)(C)C)=C(COC(N)=O)CS[C@H]12)c1csc(N)n1	inactive	inactive	inactive	inactive	inactive	inactive	inactive	inactive	inactive	inactive	inactive	inactive	inactive	inactive	inactive	inactive	inactive	inactive	–	–
Nc1nc(N)c2nc(-c3ccccc3)c(N)nc2n1	inactive	inactive	49.5 µM (active) and 49 µM (active)	inactive	inactive	inactive	inactive	inactive	inactive	inactive	inactive	inactive	inactive	inactive	inactive	–	inactive	–	inactive	–
NC(=O)NC(N)=O	inactive	inactive	inactive	inactive	inactive	inactive	inactive	inactive	inactive	inactive	inactive	inactive	inactive	–	inactive	inactive	inactive	inactive	–	inactive
Cc1ccncc1	inactive	inactive	inactive	inactive	inactive	inactive	inactive	inactive	inactive	inactive	inactive	inactive	inactive	–	inactive	inactive	inactive	inactive	–	inactive
CC(C)=CCC/C(C)=C/C=O	inactive	inactive	inactive	inactive	inactive	inactive	inactive	inactive	inactive	inactive	inactive	inactive	inactive	–	inactive	inactive	inactive	inactive	–	inactive
CC(=O)OC(C)(C)C1CC=C(C)CC1 (stereo not given)	inactive	inactive	inactive	inactive	inactive	inactive	inactive	inactive	inactive	inactive	inactive	inactive	inactive	–	inactive	inactive	inactive	inactive	–	–
CC1(C)C(=O)N(Cl)C(=O)N1Cl	inactive	inactive	inactive	inactive	inactive	inactive	inactive	inactive	inactive	inactive	inactive	inactive	inactive	–	inactive	inactive	inactive	inactive	–	inactive
Cc1ccccc1C=O	inactive	inactive	inactive	inactive	inactive	inactive	inactive	inactive	inactive	inactive	inactive	inactive	inactive	–	inactive	inactive	inactive	–	–	inactive
O=Cc1ccc(CO)o1	inactive	inactive	inactive	inactive	inactive	inactive	inactive	inactive	inactive	inactive	inactive	inactive	inactive	–	inactive	inactive	inactive	–	–	inactive
OC1CCCCC1	inactive	inactive	inactive	inactive	inactive	inactive	inactive	inactive	inactive	inactive	inactive	inactive	inactive	–	inactive	inactive	inactive	–	–	inactive
Cc1cc(C)cc(O)c1	inactive	inactive	inactive	inactive	inactive	inactive	inactive	inactive	inactive	inactive	inactive	inactive	inactive	–	inactive	8.65 µM (active) and inactive	inactive	–	–	inactive
CC(C=O)Cc1ccc(C(C)(C)C)cc1 (stereo not given)	inactive	inactive	inactive	inactive	inactive	inactive	inactive	inactive	inactive	inactive	inactive	inactive	–	–	inactive	inactive	inactive	–	inactive	–
C=CC(C)(C)C	inactive	inactive	inactive	inactive	inactive	inactive	inactive	inactive	inactive	inactive	inactive	inactive	inactive	–	inactive	inactive	inactive	inactive	–	inactive
CCCCC(=O)O	inactive	inactive	inactive	inactive	inactive	inactive	inactive	inactive	inactive	inactive	inactive	inactive	inactive	inactive	inactive	inactive	inactive	inactive	–	inactive
Cc1ccc(Cl)cc1	inactive	inactive	inactive	inactive	inactive	inactive	inactive	inactive	inactive	inactive	inactive	inactive	inactive	–	inactive	inactive	inactive	inactive	–	inactive
